This passage reports viability results from PubChem BioAssay AID1004 (SRMLSC, 2008).

A number with no mark means an inactive call. Calls of active or inactive are those of the source.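 Rule for the calls: active = viability at 10 µM of 29.74% or lower, 3 SD below the compound median; inactive = the rest.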

This assay in a line: viability of HCT116 lacking mutant beta-catenin – cell-based, DP diverse set, validation, pilot screen (AID 1004). The note with it: HCT116 (mutant beta-catenin deleted) viability, CellTiter-Glo, 60 h; at 10 µM; stronger effect = lower value. Background: ATP-based viability assays read luminescence as a measure of living cells.
What is called viability is a read-out of living cells in per cent, often relative to untreated cells. For `C[C@@H]1C[C@@H]([C@@H](C)CC2CC(=O)NC(=O)C2)C(=O)[C@@H](C)C1`, the viability was 27.8% (active).

With `C[C@H]1c2cccc(O)c2C(O)=C2C(=O)[C@]3(O)C(O)=C(C(N)=O)C(=O)[C@@H](N(C)C)[C@@H]3[C@@H](O)[C@@H]21`, the viability was 107%.

For `CN(C)c1ccc(/C=C2\C(=O)Nc3ccccc32)cc1`, the viability is 80.2%.

For the molecule `CCOC(=O)c1c(N)sc(C)c1-c1ccccc1`, the viability is 108%.

For the molecule `CC1(COc2ccc(CC3SC(=O)NC3=O)cc2)CCCCC1` (stereo unspecified), the viability was 97%.

Consider `O=C(c1ccccc1)c1ccccc1`, for which the viability was 97.8%.

In the case of `CC1=C(/C=C/C(C)=C/C=C/C(C)=C/C(=O)O)C(C)(C)CCC1`, the viability was 96.5%.

On to `O=C(O)c1cc([N+](=O)[O-])ccc1NCCCc1ccccc1`, for which the viability was 99.6%.

With `Cc1ccc(Cl)c(Nc2ccccc2C(=O)O)c1Cl`, the viability is 98.9%.

For the molecule `C=C1C(=O)[C@]23[C@H](O)[C@H]1CC[C@H]2[C@@]12COC3(O)[C@H](O)[C@@H]1C(C)(C)CC[C@@H]2O`, the viability is 88%.

Regarding `CC1(C)[C@@H](O[C@H]2O[C@H](C(=O)O)[C@@H](O)[C@H](O)[C@H]2O[C@@H]2O[C@H](C(=O)O)[C@@H](O)[C@H](O)[C@H]2O)CC[C@]2(C)[C@H]3C(=O)C=C4[C@@H]5C[C@@](C)(C(=O)O)CC[C@]5(C)CC[C@@]4(C)[C@]3(C)CC[C@@H]12`, the viability is 101%.

Consider `CC(C)=CCC[C@](C)(O[C@@H]1O[C@H](CO)[C@@H](O)[C@H](O)[C@H]1O)[C@H]1CC[C@]2(C)[C@@H]1[C@H](O)C[C@@H]1[C@@]3(C)CC[C@H](O[C@@H]4O[C@H](CO)[C@@H](O)[C@H](O)[C@H]4O[C@@H]4O[C@H](CO)[C@@H](O)[C@H](O)[C@H]4O)C(C)(C)[C@@H]3[C@@H](O)C[C@]12C`, for which the viability is 93.8%.

In the case of `C=C(CCC12O[C@H](C(=O)O)[C@@](O)(C(=O)O)[C@](C(=O)O)(O1)[C@H](OC(=O)/C=C/[C@@H](C)C[C@@H](C)CC)[C@H]2O)[C@@H](OC(C)=O)[C@H](C)Cc1ccccc1`, the viability is 100%.

As for `CCN(CC)C(=S)SSC(=S)N(CC)CC`, the viability is 76.5%.

For the molecule `O=c1c(-c2ccc(O)cc2)coc2cc(O)cc(O)c12`, the viability was 96.7%.

Regarding `COc1cc(-c2ccc(=O)[nH]n2)ccc1OC(F)F`, the viability was 105%.

`O=c1[nH]cc(F)c(=O)[nH]1`: the viability is 58.1%.

Turning to `C[C@]12CC[C@@H]3c4ccc(O)cc4CC[C@H]3[C@@H]1CC[C@H]2O`, the viability was 91.1%.

`C=C1CC[C@H](O)C/C1=C/C=C1\CCC[C@]2(C)[C@@H]([C@H](C)CCCC(C)C)CC[C@@H]12`: the viability was 104%.

`CC1(C)OC2CC(=O)OCC23C1CC(=O)C1(C)C3CC[C@@]2(C)[C@H](c3ccoc3)OC(=O)C3OC312` (stereo partly specified): the viability was 93%.

Regarding `CC(C)C[C@H]1C(=O)N2CCC[C@H]2[C@]2(O)O[C@](NC(=O)[C@@H]3C=C4c5cccc6[nH]c(Br)c(c56)C[C@H]4N(C)C3)(C(C)C)C(=O)N12`, the viability is 89.9%.

On to `COc1c(C)c2c(c(O)c1C/C=C(\C)CCC(=O)O)C(=O)OC2`, for which the viability was 49.1%.

With `C[C@@H]1CC[C@]2(C(=O)O)CC[C@]3(C)C(=CCC4[C@@]5(C)C[C@@H](O)[C@H](O)[C@@](C)(CO)C5[C@H](O)C[C@]43C)C2[C@H]1C` (stereo partly specified), the viability is 95.4%.

As for `O=C(O)c1cc(=O)c2c(OCC(O)COc3cccc4oc(C(=O)O)cc(=O)c34)cccc2o1`, the viability is 100%.

As to `CC(C)NCC(O)COc1cccc2ccccc12` (stereo unspecified), the viability is 94.6%.

With `Cc1c2oc3c(C)ccc(C(=O)N[C@@H]4C(=O)N[C@H](C(C)C)C(=O)N5CCC[C@H]5C(=O)N(C)CC(=O)N(C)[C@@H](C(C)C)C(=O)O[C@@H]4C)c3nc-2c(C(=O)N[C@@H]2C(=O)N[C@H](C(C)C)C(=O)N3CCC[C@H]3C(=O)N(C)CC(=O)N(C)[C@@H](C(C)C)C(=O)O[C@@H]2C)c(N)c1=O`, the viability is 26% (active).

Take `O=c1c2ccccc2nc2n1CCc1c-2[nH]c2ccccc12`: the viability was 90.5%.

For `O=C(c1ccc(F)cc1)C1CCN(CCn2c(=O)[nH]c3ccccc3c2=O)CC1`, the viability was 104%.

With `COc1ccc2cc3[n+](cc2c1OC)CCc1cc2c(cc1-3)OCO2`, the viability was 99.8%.

Regarding `CC(C)C[C@@H](NC(=O)[C@@H](O)[C@H](N)Cc1ccccc1)C(=O)O`, the viability was 92.8%.

For `Nc1c(N=Nc2ccc(-c3ccc(N=Nc4cc(S(=O)(=O)O)c5ccccc5c4N)cc3)cc2)cc(S(=O)(=O)O)c2ccccc12`, the viability was 83%.
